# Laboratory results from PubChem BioAssay AID588689 (Southern Research Specialized Biocontainment Screening …, 2011).
# The whole screen tested about 340,000 compounds, of which about 1,000 (0.29%) were called active. No stated cut-off is given here; in the data, inconclusive means inhibition above about 29% without an active follow-up result; inactive means below that. The list is a sample of the results. Results with a measured potency or affinity are listed apart.
# Molecular target: Genome polyprotein (Dengue virus type 2 (strain 16681-PDK53)) (UniProt P29991)
# Experiment: Dengue-2 NS5 methyltransferase inhibitors, primary screen, biochemical, confirmation dose response (AID 588689)
# Conditions: Dengue-2 NS5 methyltransferase capping enzyme assay, at 25 µM, stronger effect = higher value
# [1] = measured here: pilot screen replicate inhibition
SMILES,inhibition,inhibition [1]
O=C(Nc1ccccc1N1CCCCC1)c1cc(S(=O)(=O)N2CCOCC2)ccc1Cl,-0.73% (inactive),
C#CC[N+](C)(C)CC#Cc1ccccc1,-1.48% (inactive),
O=C1CC(c2ccccc2)CC(O)=C1C=NCc1ccc(Cl)c(Cl)c1 (stereo not drawn),3.34% (inactive),
CC1(C)CC(=O)C(C(N)=NC(=O)c2ccccc2)=C(O)C1,0% (inactive),
CC(=O)c1c(C)[nH]c(C(=O)OCC(=O)N2CCc3ccccc32)c1C,-4.77% (inactive),
CCCCc1cc(=O)oc2cc(OCC(=O)N3CCc4ccccc43)ccc12,-4.8% (inactive),
CCc1ccc(N2C(=O)CC(Cn3nc(C)cc3C)C2=O)cc1 (stereo not drawn),-5.48% (inactive),
CN(C)S(=O)(=O)c1cccc(NC(=O)/C=C/c2ccc(S(=O)(=O)N3CCOCC3)cc2)c1,-0.74% (inactive),
COC(=O)c1ccccc1-c1ccc(/C=C2\C(=O)N(c3ccccc3)N=C2c2ccccc2)o1,1.6% (inactive),
CCOC(=O)c1ccc(N2N=C(C)/C(=C/C=C/c3ccco3)C2=O)cc1,10.2% (inactive),
CC1=NN(c2cccc(C(=O)O)c2)C(=O)/C1=C\C=C\c1ccco1,19.1% (inactive),
CC1=NN(c2ccc(C(=O)O)cc2)C(=O)/C1=C/c1ccc(-c2ccccc2F)o1,51.9% (inactive),
O=C(c1ccccc1[N+](=O)[O-])N1CCCC(C(=O)N2CCCCCC2)C1 (stereo not drawn),0% (inactive),
CCc1ccc(NC(=O)c2nc(S(=O)(=O)Cc3ccccc3)ncc2Cl)cc1,-51.9% (inactive),
C=CCSc1nnc(NC(=O)c2nc(SCC)ncc2Cl)s1,-6.43% (inactive),
CCCSc1nnc(NC(=O)c2nc(SC)ncc2Cl)s1,0% (inactive),
O=C(Nc1ccc(F)cc1)c1nc(S(=O)(=O)Cc2ccccc2)ncc1Cl,-51.9% (inactive),
COc1ccc([N+](=O)[O-])cc1NC(=O)CCN1CCOCC1,-1.96% (inactive),
COc1ccc(N(CC(=O)N/N=C/c2ccc(-c3ccc([N+](=O)[O-])cc3)o2)S(=O)(=O)c2ccc(C)cc2)cc1Cl,-4.14% (inactive),

SMILES,inhibition,inhibition [1]
O=C(c1ccc(N2C(=O)c3ccccc3C2=O)cc1)N1CCN(S(=O)(=O)c2ccccc2F)CC1,-0.55% (inactive),
O=C(CCC(=O)Nc1cccc(Cl)c1)N/N=C/c1cc([N+](=O)[O-])ccc1O,-2.94% (inactive),
CN1CCCC(OC(=O)c2ccc(C(C)(C)C)cc2)C1 (stereo not drawn),-4.27% (inactive),
CCOC(=O)C1C(=O)CC(C)(O)C(C(=O)OCC)C1c1cccc(OC)c1 (stereo not drawn),-3.38% (inactive),
CCNCc1cc(OCC)c(OCC(=O)NCCc2ccccc2)cc1Cl,-2.77% (inactive),
CCCn1c(N)c(C(=O)CSc2nc3ncc(Cl)cc3[nH]2)c(=O)[nH]c1=O,-2.94% (inactive),
Cc1ccc(S(=O)(=O)N2[C@@H](c3ccc(Cl)cc3)C(C(=O)O)=CC[C@H]2c2cccc(Cl)c2)cc1,22.7% (inactive),
Cc1ccc(S(=O)(=O)N2[C@@H](c3ccccc3)C(C(=O)O)=CC[C@H]2c2ccc(C(C)C)cc2)cc1,21.6% (inactive),
Cc1ccc(S(=O)(=O)N2[C@@H](c3ccccc3)C(C(=O)O)=CC[C@H]2c2cccc(Cl)c2)cc1,-2.4% (inactive),
Cc1ccc([C@H]2C(C(=O)O)=CC[C@@H](c3cccc(Cl)c3)N2S(=O)(=O)c2ccc(C)cc2)cc1,16.6% (inactive),2.77%
COc1ccc([C@@H]2CC=C(C(=O)O)[C@H](c3cccc(Cl)c3)N2S(=O)(=O)c2ccc(Cl)cc2)cc1,16% (inactive),
Cc1ccc(S(=O)(=O)N2[C@@H](c3ccc(Cl)cc3)C(C(=O)O)=CC[C@H]2c2ccc(C(C)C)cc2)cc1,25.9% (inactive),
Cc1ccc(S(=O)(=O)N2[C@@H](c3cccc(Cl)c3)C(C(=O)O)=CC[C@H]2c2ccc(Cl)cc2)cc1,20.7% (inactive),
Cc1ccc(S(=O)(=O)N2[C@@H](c3cccc(Cl)c3)C(C(=O)O)=CC[C@H]2c2cccc(C)c2)cc1,20.8% (inactive),
O=C(NCCCN1CCCC1=O)c1cccc(N2CCCC2=O)c1,-1.47% (inactive),
CN(C)S(=O)(=O)c1ccc(C(=O)OCC(=O)c2ccc(OC(F)F)cc2OC(F)F)cc1,2.08% (inactive),
CCCN1CCN(C(=O)c2ccc(CS(=O)c3ccc(F)cc3)o2)CC1 (stereo not drawn),-6.18% (inactive),
O=S(=O)(NCc1cccc(C(F)(F)F)c1)NCc1ccccc1F,-7.25% (inactive),
CCn1c(SCc2nc3ccccc3c(=O)[nH]2)nnc1-c1ccncc1,3.13% (inactive),-0.31%

SMILES,inhibition,inhibition [1]
CCCCn1c(N)c(N(CCOC)C(=O)CCc2ccc(OC)cc2)c(=O)[nH]c1=O,-2.18% (inactive),
Cc1ccc(Cc2nc(-c3ccncc3)no2)cc1,-1.78% (inactive),
CN(C)Cc1cc(O)c(CN(C)C)cc1O,24.7% (inactive),
CCN(CC)Cc1cc(C(C)=O)ccc1O,-1.36% (inactive),
Nc1nc(N)c(N=Nc2ccc(C(=O)O)cc2)c(N)n1,0.65% (inactive),
COc1ccc(N=Nc2ccc(N)nc2N)cc1,1.3% (inactive),
COc1cc2cc(CCCOC(=O)c3ccc(Br)cc3)oc(=O)c2cc1OC,8.18% (inactive),
COc1cc(C(CC(=O)Nc2ccc(C)cn2)N2Cc3ccccc3C2=O)cc(OC)c1OC (stereo not drawn),-5.88% (inactive),
Cc1ccc(C(=O)C(C)OC(=O)C2CCN(c3ccc(C(F)(F)F)cn3)CC2)cc1 (stereo not drawn),-0.72% (inactive),
CNC(=O)C1CC(=O)N(CCc2ccc(C)cc2)C1 (stereo not drawn),-3.31% (inactive),
Cc1noc(C(=O)Nc2ccccc2C(F)(F)F)c1Cl,-9.68% (inactive),
O=C1/C(=C/c2ccc(O)c(O)c2)SC(=S)N1Nc1ccccc1,-21.8% (inactive),
Cc1ccc(S(=O)(=O)NN2C(=O)/C(=C\c3ccc(Cl)cc3)SC2=S)cc1,-1.66% (inactive),
COc1ccc(/C=C2/SC(=S)N(n3c(C)ccc3C)C2=O)cc1,-3.19% (inactive),
O=C(Cc1ccccc1)NN1C(=O)/C(=C/c2ccc(C(=O)O)cc2)SC1=S,27% (inactive),
CC(=O)NN1C(=O)/C(=C\c2ccc(C)cc2)SC1=S,-6.43% (inactive),
COc1ccc(/C=C2/SC(=S)N(NS(=O)(=O)c3ccccc3)C2=O)cc1,21.2% (inactive),
O=C(O)c1ccc(/C=C2\SC(=S)N(NC(=O)c3ccccc3)C2=O)cc1,8.49% (inactive),
